Screening results deposited in PubChem BioAssay by National Center for Advancing Translational Sciences (NCATS).
DRD3 agonist: activates the human D3 dopamine receptor; P35462; D3R DiscoveRx beta-arrestin cells, luminescence, 90 min; max activation, %; 410,000 tested, 0.58% active; AID 652048; in the data active = max activation above about 30%; note: 0% is about no effect
Target sequence (P35462 whole entry, looked up): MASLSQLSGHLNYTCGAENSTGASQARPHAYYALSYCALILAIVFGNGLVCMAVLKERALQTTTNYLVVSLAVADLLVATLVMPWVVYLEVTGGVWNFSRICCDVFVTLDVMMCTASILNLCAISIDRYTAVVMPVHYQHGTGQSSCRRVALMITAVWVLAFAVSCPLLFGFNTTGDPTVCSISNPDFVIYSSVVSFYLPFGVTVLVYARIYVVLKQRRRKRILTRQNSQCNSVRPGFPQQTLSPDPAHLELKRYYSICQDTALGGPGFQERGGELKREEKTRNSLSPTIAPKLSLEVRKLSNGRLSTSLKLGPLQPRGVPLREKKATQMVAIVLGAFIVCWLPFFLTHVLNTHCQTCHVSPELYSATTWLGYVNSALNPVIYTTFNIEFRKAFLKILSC
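Cells at 1500/well, incubated overnight, then treated with pinned compounds (dopamine as control) for 90 min at 37 degrees C. DiscoveRx reagent added for 30 - 60 minutes at room temperature; luminescence read.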
D1 antag: blocks dopamine activation of the human D1 receptor | 360,000 tested, 3.2% active | HEK293 TREx D1 cells, calcium flux, dopamine EC80; active compounds read low | AID 504652 | P21728 | activity change, negative = inhibition, % at 10 µM; in the data active = activity change below about -30%; note: % is set by controls: 0 for no effect and ±100 for the full control effect
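HEK293 T-REx cells expressing inducible, force-coupled D1 receptor; no-wash Ca dye, 30–90 min RT. Cmpd → 180 s read at 1 Hz → EC80 DA → 180 s read.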
D3 antag: blocks the human D3 dopamine receptor | AID 652054 | max response, negative = inhibition, % | D3R cells, DiscoveRx beta-arrestin luminescence, antagonist mode; active compounds read low | 360,000 tested, 2.5% active | P35462; in the data active = max response below about -50%; inconclusive = no clear call, values can overlap the other calls; note: % is set by controls: 0 for no effect and ±100 for the full control effect
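Cells plated overnight at 1500 cells/well, then exposed to library compounds with dopamine controls for 90 minutes at 37 degrees C. DiscoveRx reagent added for 30–60 minutes at room temperature; luminescence read, quantitative HTS format.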
D1 PAM: human D1 dopamine receptor positive modulation | HEK293 TREx D1 cells, calcium flux, dopamine EC20 potentiation | potentiation, % at 10 µM | 360,000 tested, 0.036% active; in the data active = potentiation above about 30%; note: 0% is about no effect
D1 agonist: agonists of human D1 dopamine receptor; activation, % at 2 µM; AID 504660; 360,000 tested, 1% active; HEK293 T-REx D1 cells, calcium flux, agonist mode; P21728; in the data active = activation above about 30%; note: 0% is about no effect
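Inducible HEK293 T-REx D1 cells, force-coupled to calcium signalling, were plated at 4000 cells/well with tetracycline and held overnight at 30 C. After no-wash calcium dye loading, compound-evoked calcium rise over 180 s flagged agonists.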
* hit, by the source's call; ? = inconclusive; . = no result shown. Most compounds without a hit are left out; they make up all but 6% or so of the library.

SMILES	DRD3 agonist	D1 antag	D3 antag	D1 PAM	D1 agonist
CCCCNc1ccc2c3c(cccc13)C(=O)N(CCCC)C2=O	16	-71*	18	4	700*
CCCCOC(=O)c1ccc(Nc2ncnc3[nH]ncc23)cc1	3	-20	.	-2	-2
Cc1sc2ncnc(N3CCCCC3)c2c1C	8	-3	30	-1	-2
N#Cc1cccc(OCCCN2CCC(C(O)(c3ccccc3)c3ccccc3)CC2)c1	-11	.	-86*	.	.
CCC(Cn1nnc2ccccc2c1=O)NC(=O)Nc1cc(OC)cc(OC)c1 (centres undefined)	-8	-7	.	2	2
Cc1ccc(-c2cnc(C(O)c3c(C)cccc3C)[nH]2)cc1 (centres undefined)	-12	.	-55*	.	.
CCOC(=O)C1=C(C)N=C2c3ccccc3C(=O)C2C1c1ccc(Cl)cc1 (centres undefined)	-19	-19	?	-19	1
Cc1cc(C)cc(NC(=O)CCc2nnc3n(C)c(=O)c4sccc4n23)c1	1	-46*	.	3	-1
COc1cc(C2c3c(oc4ccccc4c3=O)C(=O)N2c2nncs2)cc(OC)c1OC (centres undefined)	12	-4	.	-6	1
Cc1ccc(C)c(C(C)NC(=S)NCc2ccc(F)cc2)c1 (centres undefined)	-3	7	0	0	93*
COc1cnc(-c2ccccn2)nc1Oc1ccc(Cl)cc1	-5	25	-73*	3	2
O=C(COC(=O)c1ccccn1)NCc1cccs1	-8	-1	0	-3	2
C1CCC(OCCN2CCN(CCOC3CCCCC3)CC2)CC1	-27	-8	-63*	-4	2
Cc1cccc(-n2ncc3c(NNC(=O)c4ccccc4Cl)ncnc32)c1	-6	-1	.	0	-1
Cc1ccccc1OCC(=O)N/N=C/c1c(C)nn(-c2ccccc2)c1Cl	-4	-55*	-1	-15	0
COc1ccc(NC(=O)CN2CCN(c3ccccc3F)CC2)cc1	-11	-6	-87*	-2	1
O=[N+]([O-])c1ccc(N2CCCCCC2)c([N+](=O)[O-])c1	-4	-53*	-17	-12	2
c1ccc(-c2csc(Nc3cccnc3)n2)nc1	-21	-31*	?	-5	0
CCOC(=O)C1(Cc2ccc(Cl)cc2)CCN(C(C)Cc2ccc(O)c(OC)c2)CC1 (centres undefined)	-10	-37*	?	-8	28
Cc1nn(Cc2ccc(Cl)cc2)c(C)c1NC(=O)CSc1nc2c(c(C(F)(F)F)n1)CCc1ccccc1-2	16	-3	34	12	1
CCc1cccc(C)c1Nc1c(-c2ccc(N3CCOCC3)cc2)nc2ncccn12	2	11	.	-1	32*
O=C(O)C1OC(Oc2cc3oc(-c4ccccc4)cc(=O)c3c(O)c2O)C(O)C(O)C1O (centres undefined)	32*	-2	23	1	1
CC(=O)c1ccc(N2CCN(C(=O)CCS(=O)(=O)c3ccc4c(c3)oc(=O)n4C)CC2)cc1	7	7	.	-1	2
Nc1ccc(-c2nc3ncccc3o2)cc1	5	-34*	3	-6	-1
CCCn1c(CN2CCN(c3ccc(OC)cc3)CC2)nc2c1c(=O)[nH]c(=O)n2C	4	-16	.	3	0
SMILES	DRD3 agonist	D1 antag	D3 antag	D1 PAM	D1 agonist
COc1cc(OC)cc(C(=O)N2CCN(C(=O)c3cccnc3)CC2)c1	2	-11	6	-3	3
Cc1ccc(NC(=O)Cc2coc3ccc(C(C)C)cc23)c(C)c1	10	-9	.	2	5
COc1cc(NC(=O)CCS(=O)(=O)c2ccc3c(c2)CC(=O)N3C)cc(OC)c1OC	-16	-77*	.	-5	5
Cc1ccc(C)c(OCCCNC2CCCC2)c1C	-15	-35*	-73*	-4	42*
Cc1cc(C)n2nc(SCC(=O)N/N=C/c3ccccn3)nc2n1	5	-36*	2	1	1
CC1CCN(S(=O)(=O)c2ccc3c(ccn3CC(=O)NCc3ccc(N(C)C)cc3)c2)CC1	-6	-9	.	4	1
Cc1cc(C)nc(/N=C(\N)Nc2ccc(OCc3ccccc3)cc2)n1	-5	-38*	-5	1	102*
COc1ccccc1CNC(=O)C1CCN(c2nc3ccc(Cl)cc3[nH]2)CC1	4	-74*	.	6	2
CC(C)C[C@H]1CN=C(Nc2ccccc2)N1CC1CCCCCC1	-18	-31*	6	-4	29
Cc1cccc(CCN2CCN=C2Nc2ccccc2)c1	-46	-40*	-56*	0	46*
CCCNC(=O)C(Cc1ccccc1)NC(=O)c1ccccn1 (centres undefined)	-7	-12	-56*	1	-1
O=C1CCCN1CCCNC(=S)Nc1ccc(Nc2ccccc2)cc1	15	0	5	-2	5
O=C(COC(=O)/C=C/c1ccc(OC(F)F)cc1)NCc1cccs1	6	3	-5	-3	36*
CCCC(=O)Nc1cccc(NC(=O)c2ccc(C)c([N+](=O)[O-])c2)c1	-3	-34*	-12	-7	-1
O=C(OCCN1C(=O)c2cccc3c(N4CCOCC4)ccc(c23)C1=O)c1cc(Cl)cc(Cl)c1	.	-9	.	0	12
COc1ccc(C2=CC(=O)C[C@H](c3ccc(OC)cc3)C2)cc1	-12	-37*	?	-3	6
Cn1c(CN2CCCCC2)nc2cc(NC(=O)c3ccccc3)ccc21	12	3	14	-3	0
Cc1sc(N/N=C/c2cccnc2)nc1-c1ccc(Cl)cc1	0	-33*	-5	-10	-1
O=C(Nc1ccccn1)NC1CCCCC1	0	-1	-7	3	0
CCOc1ccc(CCNC(=O)c2cc3cccc4c3n2CCS4)cc1	10	0	.	-2	0
Cc1cc(N2C3CCC2CC(O)(c2ccc(F)cc2)C3)nc(-c2ccccc2)n1 (centres undefined)	-23	-14	-60*	-3	7
CCC(C(=O)Nc1ccc(C(=O)N2CCCC2)cc1)c1ccccc1 (centres undefined)	-1	4	-15	-6	37*
